In PubChem BioAssay AID720728 (Molecular Libraries Program, Specialized Chemistry Center, …, 2013):
Active and inactive are the calls of the source. No rule for the calls is given here.

Test: mtPTP inhibition measured by calcium retention, dose response, biochemical, dry powder samples, uHTS hits, isolated mitochondria (AID 720728)
Details: calcium retention capacity

CRC/CRC0 ratio at 50 uM (fold over control, higher = inhibition), active:
COc1ccc(Cl)cc1C(=O)Nc1ccc(CN2CCCCC2)cc1 2.57 fold
COC(=O)c1c(NC(=O)C2CCCCC2)sc2c1CC(C)(C)NC2(C)C 2.05 fold
COCCCNCCCOc1ccc(Cl)cc1C(C)(C)C 2.13 fold
COc1ccc(C)c2sc(N(CCCN(C)C)C(=O)CS(=O)(=O)c3ccc(F)cc3)nc12 1.4 fold
CNCCC=C1c2ccccc2CCc2ccccc21 1.66 fold
COc1ccc(-n2cc(CNC3CCN(C)CC3)c(-c3cccc(F)c3)n2)cc1 1.5 fold
N#Cc1c(NCCN)nc(-c2ccco2)c2c1CCCC2 1.81 fold
CCN(CC)c1ccc(NC(=O)c2cc(Cl)ccc2OC)cc1 0.622 fold
N=c1sccn1CC(=O)Nc1cccc(Oc2ccccc2)c1 1.91 fold
Cc1ccc2nc(N(CCCN(C)C)C(=O)CCc3ccccc3)sc2c1 1.61 fold
CCOC(=O)N1CCN(S(=O)(=O)c2ccc(C(=O)N(CCCN(C)C)c3nc4c(C)c(C)ccc4s3)cc2)CC1 1.51 fold
CNCCCC12CCC(c3ccccc31)c1ccccc12 1.82 fold
CCN(CC)CCCN=Cc1c(O)n(Cc2ccccc2)c(=O)c2ccccc12 1.3 fold
C=CCNCCOCCOc1ccc(Cl)cc1C(C)(C)C 1.81 fold
Cc1cc(C)c2nc(N(CCCN(C)C)C(=O)c3ccc(S(=O)(=O)N4CCCCCC4)cc3)sc2c1 1.57 fold
CC(C)(C)c1ccccc1OCCCCCNCCO 1.82 fold
CC1CCCN(CCC(=O)c2ccc(Br)cc2)C1 (stereo unspecified) 2.73 fold
Cc1ccc2nc(N(CCN(C)C)C(=O)/C=C/c3cccs3)sc2c1 1.28 fold
C=CCNCCCOc1ccc(C)cc1Br 1.53 fold
CN1CCC[C@@H]1CCO[C@](C)(c1ccccc1)c1ccc(Cl)cc1 1.81 fold
COc1cc(CNCCO)cc(Cl)c1OCc1ccccc1Cl 1.81 fold
Cc1cc(C)c2nc(N(CCCN(C)C)C(=O)C3=COCCO3)sc2c1 1.4 fold
C=CCNCCOc1ccc(C(C)(C)c2ccccc2)cc1 1.95 fold
CN(C)CCCN1c2ccccc2Sc2ccc(Cl)cc21 1.97 fold
O=C(CC1NCCc2ccccc21)Nc1ccc(Cl)cc1 (stereo unspecified) 1.65 fold
COc1cc(NC(=O)c2cc(-c3cccc(O)c3)on2)cc(OC)c1OC 1.93 fold
